High-throughput results as filed in PubChem BioAssay.
D2 ag-1 – Beta-Arrestin HTS for Positive Allosteric Modulators of the Human D2 Dopamine Receptor: Agonists | activation, % (no concentration beside the values) | D(2) dopamine receptor (Homo sapiens), P14416 | DiscoveRx PathHunter D2 beta-arrestin, luminescence, 90 min; 100% = 57 uM dopamine signal | hit rate 0.084% among 360,000; in the data active = activation above about 40%; inconclusive = between about 15% and that limit
Target sequence (P14416 whole entry, looked up): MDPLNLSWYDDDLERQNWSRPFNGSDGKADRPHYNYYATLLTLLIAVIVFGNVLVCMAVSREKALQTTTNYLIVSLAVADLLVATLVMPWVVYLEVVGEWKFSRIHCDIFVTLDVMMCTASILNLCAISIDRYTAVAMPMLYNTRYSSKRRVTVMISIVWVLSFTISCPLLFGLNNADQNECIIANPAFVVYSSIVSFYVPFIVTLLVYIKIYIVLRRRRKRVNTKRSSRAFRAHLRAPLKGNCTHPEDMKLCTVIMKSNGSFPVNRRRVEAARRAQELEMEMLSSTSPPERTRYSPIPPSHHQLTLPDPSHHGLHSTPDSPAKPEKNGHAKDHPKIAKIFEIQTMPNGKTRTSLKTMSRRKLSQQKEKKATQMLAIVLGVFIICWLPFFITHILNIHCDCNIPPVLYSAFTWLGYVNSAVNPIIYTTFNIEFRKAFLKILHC
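Agonist mode: compounds alone added to overnight-plated D2 PathHunter cells for 90 min at 37 C, with 57 uM final dopamine (EC100) defining full response. Beta-arrestin recruitment detected by chemiluminescent reagent, read after 1 h at ambient temperature.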
D2 antag – HTS Assay for Allosteric Antagonists of the Human D2 Dopamine Receptor: Primary Screen for Antagonists; AID 485344, 2010; HEK293 TREx D2 cells, calcium flux, dopamine EC80; D(2) dopamine receptor (Homo sapiens), P14416; hit rate 2% among 340,000; inhibition, % at 10 µM; in the data active = inhibition above about 30%; inactive = below that, where a call was filed
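Antagonism is scored as inhibition of an EC80 dopamine-evoked calcium signal in a force-coupled, tetracycline-inducible HEK293 T-REx D2 line, with compound present 180 s before agonist.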
D2 ag-2 – HTS Assay for Allosteric Agonists of the Human D2 Dopamine Receptor: Primary Screen for Agonists. HEK293 T-REx D2 cells, calcium flux agonist mode. hit rate 0.53% among 340,000. AID 485358, 2010. D(2) dopamine receptor (Homo sapiens), P14416. activation, % at 2 µM;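 active = activation over 3 SD above normal in the single-dose calcium agonist read, cut at about 30% in these data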
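Agonism is scored from calcium flux in a force-coupled, inducible HEK293 cell line expressing D2, read kinetically for 180 s after compound addition against dopamine controls.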
D2 PAM-1 – Beta-Arrestin HTS for Positive Allosteric Modulators of the Human D2 Dopamine Receptor: Potentiators. potentiation, % (no concentration beside the values). hit rate 0.23% among 360,000. D(2) dopamine receptor (Homo sapiens), P14416. DiscoveRx D2 beta-arrestin cells, luminescence, 90 min; 100% = 57 uM dopamine signal; in the data active = potentiation above about 50%; inconclusive = mostly about 30% to 49%
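D2 cells co-treated with compound plus 50 nM dopamine (EC20) for 90 min at 37 deg C to detect potentiation. Beta-arrestin recruitment was read as enzyme-fragment luminescence after 1 h at ambient temperature. Full response was set by 57 uM dopamine.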
D2 PAM-2 – HTS Assay for Positive Allosteric Modulators of the Human D2 Dopamine Receptor: Primary Screen for Potentiators | D(2) dopamine receptor (Homo sapiens), P14416 | HEK293 T-REx D2, calcium flux, EC20 dopamine potentiation | potentiation, % at 10 µM | hit rate 0.34% among 340,000;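 active = potentiation over 3 SD above the plate norm, cut at about 30% in these data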
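Using a no-wash calcium dye in inducible, force-coupled HEK293 Trex cells expressing D2, we tracked fluorescence each second for 180 s after compound, then for 180 s after EC20 dopamine to detect augmented signalling.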
D3 arrestin ag – qHTS of D3 Dopamine Receptor Agonist: D3 Dopamine Receptor B-arrestin Agonist Confirmatory Assay; shares compounds with D2 ag-2; DiscoveRx D3 beta-arrestin cells, luminescence, 90 min; Potency, µM (titrated, usually from 76.9 µM), actives largely listed as activators; hit rate 4% among 2,300; note: nearly all actives have a fitted effect of over 70% in size
D2 ag-3 – qHTS of D3 Dopamine Receptor Agonist: D2 Dopamine Receptor B-arrestin Agonist Counterscreen; Potency, µM (titrated, usually from 76.9 µM), actives largely listed as activators; shares compounds with D2 ag-2; hit rate 5.9% among 2,300; AID 720507, 2013; DiscoveRx PathHunter D2 beta-arrestin, luminescence, 90 min; response scale: percent relative to full dopamine signal; note: nearly all actives have a fitted effect of over 70% in size
Large screens that a line does not name were inactive (follow-up assays come after a bar, where shown). The list is not random: actives were taken first. Their share in the collection is about 2.4%. Unless noted, calls come from the whole dose curve; as a rule, active = well fitted activation curve with a large enough effect; inconclusive = small, poorly fitted or top-dose-only effect; inactive = flat fitted curve, though single readings scatter.

COc1cc(/C=C/c2nc3ccccc3c(=O)n2-c2ccc(Br)c(C)c2)ccc1O	none (no result: D2 ag-1, D2 antag, D2 PAM-1, D2 PAM-2)
CC1CCC2[C@@H](C)C(=O)OC3O[C@]4(C)CCC1C32OO4 (stereo partly specified)	D2 ag-1 inconclusive, D2 PAM-1 53.0 (no result: D2 antag, D2 ag-2, D2 PAM-2)
O=C1NCN(c2ccccc2)C12CCN(C(c1cccc3ccccc13)c1nnnn1C1CCCCC1)CC2 (stereo unspecified)	none (no result: D2 antag, D2 ag-2, D2 PAM-2)
OC(CNCCc1c[nH]c2ccccc12)c1ccccc1 (stereo unspecified)	D2 antag 54 | D3 arrestin ag inactive | D2 ag-3 inactive
Fc1ccccc1CNCCc1c[nH]c2ccccc12	none | D3 arrestin ag inactive | D2 ag-3 inactive
CCN(CCCl)c1cc(CN(C)C)cc(NC(=O)c2ccc(C(=O)Nc3cc(CN(C)C)cc(N(CC)CCCl)c3)cc2)c1	none (no result: D2 antag, D2 ag-2, D2 PAM-2)
CCN(CC)c1ccc(/C=C2\C(=O)NC(=S)N(C)C2=O)o1	D2 ag-2 33 | D3 arrestin ag inactive | D2 ag-3 inactive
COc1ccccc1N1CCN(Cc2ccc(Br)cc2)CC1	D2 antag 94
Nc1c([N+](=O)[O-])cc(F)c(N2CCNCC2)c1Br	none
CN1Cc2cnnn2-c2ccccc2C1c1ccccc1 (stereo unspecified)	none (no result: D2 antag, D2 ag-2, D2 PAM-2)
Fc1ccccc1CCNCc1cccc2ccccc12	D2 antag 31.1
O=[N+]([O-])c1cccc(NP(=O)(N2CC2)N2CC2)c1	none (no result: D2 antag, D2 ag-2, D2 PAM-2)
COc1ccc2c(c1O)-c1c(OC)c(OC)cc3c1[C@H](C2)N(C)CC3	none
Cc1ncoc1C(=O)NCC1=C(c2ccc(S(C)(=O)=O)cc2)C[C@@H]2CC[C@H]1N2CCOc1ccccc1	none (no result: D2 antag, D2 ag-2, D2 PAM-2)
COc1ccc(CNCCc2c[nH]c3ccccc23)c(OC)c1C	D2 antag 33 | D3 arrestin ag inactive | D2 ag-3 inactive
Cc1ccccc1-n1c(C)nc2ccccc2c1=O	D2 PAM-2 30.9
Clc1ccccc1CN1CCN(c2cccc3[nH]ccc23)CC1	none (no result: D2 antag, D2 ag-2, D2 PAM-2) | D3 arrestin ag inactive | D2 ag-3 inactive
COc1ccccc1N1CCN(Cc2cc(C)c(C)cc2O)CC1	none (no result: D2 antag, D2 ag-2, D2 PAM-2)
CC(=O)OC1CCC2(C)C(CCC3C4CC(N5CC5)C(C(C)=O)C4(C)CC(=O)C32)C1 (stereo unspecified)	none (no result: D2 antag, D2 ag-2, D2 PAM-2)
Clc1ccccc1CN1CCN(c2ccccc2)CC1	D2 ag-1 inconclusive, D2 antag 68, D2 ag-2 68 | D3 arrestin ag inactive | D2 ag-3 inconclusive
Cn1c(O)c(C=Nc2ccc(F)cc2)c(=O)[nH]c1=O	D2 antag 35.3
O=C(CN1C(=O)CN=C(c2ccccc2)c2ccccc21)Nc1cccc(C(F)(F)F)c1	none (no result: D2 ag-1, D2 antag, D2 PAM-1, D2 PAM-2)
CN1C(=O)CC(c2ccccc2)Nc2ccccc21 (stereo unspecified)	none | D3 arrestin ag inactive | D2 ag-3 inactive
COC(=O)C1C=C2c3cccc4[nH]cc(c34)CC2N(C)C1 (stereo unspecified)	D2 antag 61.9, D2 ag-2 79.5 (no result: D2 ag-1, D2 PAM-1)
CCn1cc(C(=O)NCc2ccccc2)c2ccccc21	none
CC(=O)NCCc1c[nH]c2ccccc12	none
COc1cccc(CNCCc2c[nH]c3ccccc23)c1OC	D2 antag 52.2
CSCCC(c1nnnn1Cc1ccccc1)N1CCC(n2c(=O)[nH]c3ccccc32)CC1 (stereo unspecified)	D2 PAM-1 inconclusive (no result: D2 antag, D2 ag-2, D2 PAM-2)
CSc1ccc(CN2CCN(C(=O)Cc3ccccc3)CC2)cc1	none (no result: D2 antag, D2 ag-2, D2 PAM-2)
